Assay [1] is described as follows: AP1 Signaling Pathway (AID 357).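 Further: ME-180 reporter cells stimulated with EGF at its EC50 level; on the % scale 0 is the no-effect control and ±100 the full control effect.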 As to conditions: ME-180 AP-1-bla reporter, EGF-induced, beta-lactamase ratio, 5 h; at 7.69 µM (top of the series) unless noted. In short, it runs like this:
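Cells are seeded overnight, exposed to compound titrations and an EC50 level of EGF for 5 hours at 37 °C, then loaded with CCF4 dye for 2.5 hours. Beta-lactamase activity under the AP-1 element is read as a blue/green ratio.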

Assay [2] addresses Cytochrome P450 1A2 (Homo sapiens) (UniProt P05177). Kind of assay: p450-cyp1a2 (AID 410; calls by dose curve; further: potency means the concentration at half of the fitted maximal effect;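 on activity change, negative = inhibition: -100% = full effect of reference inhibitor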). In short, it runs like this: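 O-Demethylation of luciferin 6' methyl ether by human CYP1A2 is monitored as luciferase luminescence. Substrate sits at Km (100uM); enzyme is 20nM. Values are scaled to 57 uM furafylline as maximal inhibition.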
Assay [3] in a line: Stat Signaling Pathway (AID 446).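 Further: ME-180 cervical cancer cells given 40 pM IL-6 alongside compound; SIE-controlled beta-lactamase reporter measured as 460/530 nm FRET emission ratio; on the % scale 0 is the no-effect control and ±100 the full control effect.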 Conditions: ME-180 (cervical carcinoma) SIE beta-lactamase reporter, IL-6 stimulated, 5 h; at 7.69 µM (top of the series) unless noted. In short, it runs like this:
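Overnight-plated ME-180 cells bearing a STAT Inducible Element beta-lactamase reporter; 5 h co-exposure to compound and 40 pM IL-6; values normalized to 300 pM IL-6 and 125 nM JAK inhibitor controls.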

For assay [4], the target named is Glucocorticoid receptor (Homo sapiens) (UniProt P04150). Put plainly: GR-EFC Redistribution (AID 451; calls by dose curve; further: potency means the concentration at half of the fitted maximal effect). Conditions: CHO-K1 GR-EFC translocation, beta-gal luminescence, 2 h. In short, it runs like this:
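CHO-K1 cells expressing nuclear EA and GR-ED fragments of b-gal; compounds titrated up to 46 uM final, 2 h at 37 C. GR nuclear translocation read as complemented b-gal luminescence after 1 h RT detection.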

The target in assay [5] is Mitogen-activated protein kinase 10 (Mus musculus) (UniProt Q61831). Kind of assay: JNK3 AlphaScreen Assay (AID 530).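 Further: kinase came from lysate of stimulated human HepG2 cells; signal reports phosphorylation of biotinylated GST-cJun 1-79 at Ser73 with 10 µM ATP; on the % scale 0 is the no-effect control and ±100 the full control effect.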 The gist of the method:
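Activity was read by AlphaScreen after JNK3-containing HepG2 lysate (cytokine pre-activated) phosphorylated biotinylated GST-cJun with 10 uM ATP at room temperature. Phospho-Ser73 cJun antibody with Protein-A acceptor beads provided detection.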
In general terms: In Alpha technology, singlet oxygen from a donor bead excites a nearby acceptor bead.

Assay [6] concerns the target 3',5'-cyclic-AMP phosphodiesterase 4B (Homo sapiens) (UniProt Q07343). Put plainly: qHTS Assay for Inhibitors of PDE-IV (AID 607; active means well fitted activation curve with a large enough effect in the main read-out, with a control signal flat, not every such curve was filed as active; further: % of control where 0% means no effect). The gist of the method: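 Live HEK293 cells with a modified cyclic nucleotide-gated (CNG) channel report intracellular cAMP via membrane-potential dye fluorescence (ex 535/em 590 nm). Endogenous PDE-IV was targeted. Compounds were tested at up to 22.9 uM final; RO 20-1724 100 uM served as control.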
(In general: In qHTS, concentration-response curves come from the screen itself.)

In assay [7] the target is Cytochrome P450 3A4 (Homo sapiens) (UniProt P08684). Kind of assay: qHTS Assay for Activators of Cytochrome P450 3A4 (AID 885; active means well fitted curve in the direction sought with a large enough effect; an effect the other way counts as inactive or inconclusive; further: nearly all actives have a fitted effect of over 65% in size). The gist of the method: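 Using 20nM recombinant human CYP3A4 in potassium phosphate (200mM), substrate Luciferin-PPXE at 25uM, luminescent luciferin detection followed a 60-min RT NADPH reaction; data scaled to 57 uM ketoconazole.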
Assay [8] is described as follows: qHTS Assay for Lipid Storage Modulators (AID 1519; calls by dose curve). As to conditions: Drosophila S3 cells, BODIPY lipid droplet/cell ratio, laser cytometry, cells loaded with oleic acid; for activity change, negative = inhibition: at 57.5 µM (top of the series). In short, it runs like this: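 Cells seeded at 5,000 per well were treated with compounds over a concentration series and loaded with oleic acid (400 uM, as added). Lipid droplet fluorescence (488 nm excitation, 500-530 nm channel) was read by laser-scanning cytometry and normalized to 20 uM Triacsin C.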

Assay [9] is described as follows: Primary qHTS for small molecule stabilizers of the endoplasmic reticulum resident proteome: Secreted ER Calcium Modulated Protein (SERCaMP) assay (AID 1508630; active means well fitted curve in the direction sought with a large enough effect; an effect the other way counts as inactive or inconclusive; further: on the % scale 0 is the no-effect control and ±100 the full control effect). The gist of the method:
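The SH-SY5Y reporter protocol was run at 3 concentrations up to 38.3 uM (primary) or 11 concentrations (follow-up): 16 h compound, 100 nM thapsigargin for 4 h, then extracellular luciferase luminescence.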

Assay [10] is described as follows: NFAT Signaling Pathway (AID 444). As to conditions: Jurkat NFAT-bla M1, carbachol, beta-lactamase ratio, 5 h; at 7.69 µM (top of the series) unless noted. The gist of the method: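 Jurkat cells with NFAT-driven β-lactamase reporter and co-expressed M1 receptor, stimulated with carbachol (final 1 uM, ~EC50), compound titration, 5 h at 37 °C. CCF4 loaded 1 h at RT; 460/530 nm ratio gave %activity and AC50.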

In assay [11] the target is Glucocorticoid receptor (Homo sapiens) (UniProt P04150). Kind of assay: GR-GFP Redistribution (AID 450;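 active means compounds whose dose series gives a full or clear partial fitted curve of increased nuclear translocation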; further: potency means the concentration at half of the fitted maximal effect). Conditions: U2OS GR-GFP nuclear translocation, laser cytometry, 2 h.
Assay [12] in a line: Confirmation and Secondary Assay for Modulators of Hemoglobin Beta Chain Splicing at IVS2 705 locus (AID 930; active means well fitted curve in the direction sought with a large enough effect; an effect the other way counts as inactive or inconclusive;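 further: HeLa cells stably expressing the EGFP-705 splicing reporter; % of control where 0% means no effect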). In short, it runs like this: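 Fluorescence gain (488 nm laser, 500-520 nm PMT) reflects restored correct splicing of a mutant IVS2-705 intron inside EGFP in stably transfected HeLa cells after 2-day compound treatment.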
Assay [13] concerns the target Ubiquitin carboxyl-terminal hydrolase 1 (Homo sapiens) (UniProt O94782). Put plainly: Inhibitors of USP1/UAF1: Pilot qHTS (AID 504865; active means well fitted curve in the direction sought with a large enough effect; an effect the other way counts as inactive or inconclusive; further: nearly all actives have a fitted effect of over 35% in size; further: potency means the concentration at half of the fitted maximal effect). In short, it runs like this: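 Enzyme-free wells gave the negative control, while test wells held 1nM USP1/UAF1 preincubated with compound for 15 min at room temperature. Ub-Rho at 150nM final started the reaction, and fluorescence at 480/540 nm was recorded kinetically.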

Assay [14] deals with Cytochrome P450 3A4 (Homo sapiens) (UniProt P08684). Kind of assay: qHTS Assay for Inhibitors and Substrates of Cytochrome P450 3A4 (AID 884; active means well fitted curve in the direction sought with a large enough effect; an effect the other way counts as inactive or inconclusive; further: potency means the concentration at half of the fitted maximal effect; nearly all actives have a fitted effect of over 50% in size). In short, it runs like this:
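Luminescent readout of luciferin produced by CYP3A4 (20 nM) dealkylation of Luciferin-PPXE, 25 uM (its KM). NADPH-driven reaction ran 60 min at RT after 10 min compound preincubation; data scaled to 57 uM ketoconazole as 100% inhibition.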

[15] abbreviates: measured here: cell count channel max response.
[16] abbreviates: measured here: lipid channel max response.

Results filed as inconclusive are left out. Active and inactive are the calls of the source. Unless noted, the call rests on the fitted dose curve; in most records, active means well fitted curve in either direction with a large enough effect (not every such curve was filed as active); inconclusive means small, poorly fitted or top-dose-only effect, or another doubt; inactive means flat fitted curve, though single readings scatter.

Sequence of 3',5'-cyclic-AMP phosphodiesterase 4B (Homo sapiens) (Q07343 whole entry, looked up): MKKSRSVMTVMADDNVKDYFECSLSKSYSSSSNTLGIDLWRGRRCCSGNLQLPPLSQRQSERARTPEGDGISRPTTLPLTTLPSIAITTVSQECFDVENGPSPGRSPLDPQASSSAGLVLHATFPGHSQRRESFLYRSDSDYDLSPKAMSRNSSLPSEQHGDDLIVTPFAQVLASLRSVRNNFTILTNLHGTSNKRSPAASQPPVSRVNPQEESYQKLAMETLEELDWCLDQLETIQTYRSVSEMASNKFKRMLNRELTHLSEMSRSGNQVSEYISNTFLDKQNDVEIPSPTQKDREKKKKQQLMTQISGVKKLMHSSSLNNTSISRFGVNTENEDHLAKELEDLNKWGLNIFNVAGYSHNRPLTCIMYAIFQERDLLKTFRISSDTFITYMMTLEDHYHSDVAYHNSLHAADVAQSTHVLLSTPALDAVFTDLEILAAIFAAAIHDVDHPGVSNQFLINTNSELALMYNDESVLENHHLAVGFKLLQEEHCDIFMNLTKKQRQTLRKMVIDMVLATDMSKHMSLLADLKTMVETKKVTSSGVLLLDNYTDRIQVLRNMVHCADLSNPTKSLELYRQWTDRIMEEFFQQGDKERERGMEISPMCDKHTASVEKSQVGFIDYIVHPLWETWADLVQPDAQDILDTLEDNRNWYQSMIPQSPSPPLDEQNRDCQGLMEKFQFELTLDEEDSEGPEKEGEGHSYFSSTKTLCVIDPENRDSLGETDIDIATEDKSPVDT
Sequence of Ubiquitin carboxyl-terminal hydrolase 1 (Homo sapiens) (O94782 whole entry, looked up): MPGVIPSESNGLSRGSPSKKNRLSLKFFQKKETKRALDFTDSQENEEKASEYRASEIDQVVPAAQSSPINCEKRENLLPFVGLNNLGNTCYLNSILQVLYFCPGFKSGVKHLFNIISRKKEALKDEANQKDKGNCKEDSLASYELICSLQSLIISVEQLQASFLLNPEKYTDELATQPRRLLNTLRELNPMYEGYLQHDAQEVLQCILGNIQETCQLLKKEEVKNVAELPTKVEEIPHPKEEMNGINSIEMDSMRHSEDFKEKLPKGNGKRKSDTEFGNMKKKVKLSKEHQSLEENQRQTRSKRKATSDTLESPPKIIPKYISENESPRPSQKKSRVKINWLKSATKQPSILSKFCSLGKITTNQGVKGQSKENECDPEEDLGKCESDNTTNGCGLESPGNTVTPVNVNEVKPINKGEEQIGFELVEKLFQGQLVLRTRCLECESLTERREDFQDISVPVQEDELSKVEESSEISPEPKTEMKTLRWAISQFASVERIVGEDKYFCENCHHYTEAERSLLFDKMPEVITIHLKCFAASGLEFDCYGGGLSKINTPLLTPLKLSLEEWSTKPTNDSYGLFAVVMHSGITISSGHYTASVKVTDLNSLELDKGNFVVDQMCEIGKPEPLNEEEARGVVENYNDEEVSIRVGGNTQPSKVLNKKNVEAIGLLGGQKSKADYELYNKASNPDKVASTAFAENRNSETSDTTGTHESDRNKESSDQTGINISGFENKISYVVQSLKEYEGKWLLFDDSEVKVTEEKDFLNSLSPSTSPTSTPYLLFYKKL
Sequence of Glucocorticoid receptor (Homo sapiens) (P04150 whole entry, looked up, the tested form may be a part): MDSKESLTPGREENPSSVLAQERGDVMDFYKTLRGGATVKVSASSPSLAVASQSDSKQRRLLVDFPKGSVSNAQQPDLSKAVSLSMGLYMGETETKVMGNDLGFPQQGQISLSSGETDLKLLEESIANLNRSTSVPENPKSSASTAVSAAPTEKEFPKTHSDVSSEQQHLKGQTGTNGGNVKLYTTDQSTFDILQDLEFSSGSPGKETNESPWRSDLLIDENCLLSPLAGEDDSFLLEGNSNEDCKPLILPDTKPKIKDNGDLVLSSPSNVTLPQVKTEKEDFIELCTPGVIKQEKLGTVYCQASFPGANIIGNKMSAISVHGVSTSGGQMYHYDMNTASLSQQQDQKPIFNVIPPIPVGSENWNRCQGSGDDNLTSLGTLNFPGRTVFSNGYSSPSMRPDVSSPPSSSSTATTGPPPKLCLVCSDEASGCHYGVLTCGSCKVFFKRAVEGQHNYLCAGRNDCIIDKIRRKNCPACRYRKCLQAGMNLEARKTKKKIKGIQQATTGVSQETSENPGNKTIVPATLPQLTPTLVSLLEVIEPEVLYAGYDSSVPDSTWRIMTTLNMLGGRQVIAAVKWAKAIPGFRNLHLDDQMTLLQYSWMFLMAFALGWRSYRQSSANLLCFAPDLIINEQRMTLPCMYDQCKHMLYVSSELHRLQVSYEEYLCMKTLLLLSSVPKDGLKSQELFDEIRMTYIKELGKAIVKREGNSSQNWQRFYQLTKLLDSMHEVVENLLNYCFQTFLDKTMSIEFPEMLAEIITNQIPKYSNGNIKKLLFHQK
Sequence of Cytochrome P450 1A2 (Homo sapiens) (P05177 whole entry, looked up): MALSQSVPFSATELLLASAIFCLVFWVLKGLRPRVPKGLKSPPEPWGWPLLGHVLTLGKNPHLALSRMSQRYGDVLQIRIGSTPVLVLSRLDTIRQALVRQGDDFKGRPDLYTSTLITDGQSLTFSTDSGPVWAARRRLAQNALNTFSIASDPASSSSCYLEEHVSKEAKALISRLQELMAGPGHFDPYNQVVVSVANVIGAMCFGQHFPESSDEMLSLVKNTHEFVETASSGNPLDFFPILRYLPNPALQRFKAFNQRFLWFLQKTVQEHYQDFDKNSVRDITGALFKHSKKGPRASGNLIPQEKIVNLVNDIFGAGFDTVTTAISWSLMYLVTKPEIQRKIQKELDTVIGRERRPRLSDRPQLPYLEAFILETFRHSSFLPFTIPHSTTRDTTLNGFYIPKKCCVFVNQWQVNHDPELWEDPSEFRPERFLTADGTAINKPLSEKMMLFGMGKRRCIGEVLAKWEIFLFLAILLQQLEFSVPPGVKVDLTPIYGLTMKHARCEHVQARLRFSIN
Sequence of Cytochrome P450 3A4 (Homo sapiens) (P08684 whole entry, looked up): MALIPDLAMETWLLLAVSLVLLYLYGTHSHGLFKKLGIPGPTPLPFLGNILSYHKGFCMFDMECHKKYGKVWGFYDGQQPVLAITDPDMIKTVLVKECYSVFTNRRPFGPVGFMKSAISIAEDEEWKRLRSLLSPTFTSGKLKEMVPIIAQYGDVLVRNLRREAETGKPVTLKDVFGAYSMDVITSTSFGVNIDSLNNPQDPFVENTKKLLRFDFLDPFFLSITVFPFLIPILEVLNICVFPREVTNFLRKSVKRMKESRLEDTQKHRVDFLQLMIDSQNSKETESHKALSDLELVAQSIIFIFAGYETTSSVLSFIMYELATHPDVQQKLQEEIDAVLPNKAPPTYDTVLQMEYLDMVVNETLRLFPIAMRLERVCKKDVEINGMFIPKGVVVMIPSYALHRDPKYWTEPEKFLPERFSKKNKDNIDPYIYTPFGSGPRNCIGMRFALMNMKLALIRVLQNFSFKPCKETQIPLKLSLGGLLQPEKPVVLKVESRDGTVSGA

For the compound `Cn1cccc1C(=O)N1CCC2(CCCN(Cc3ccncc3)C2)CC1`, the activity change, negative = inhibition is -7.26% (inactive) in assay [1] and 7.27% (inactive) in assay [8]. Besides, the Potency in assay [2] was 15.8 µM (active); in [4], > 46 µM (inactive). Moreover, the activity, negative = inhibition in assay [3] was 7.75% (inactive). The Potency entry in [5], in assay [6] and in assay [7] was “inactive” throughout. Further, the figures for the max response in assay [8] (setting [15]) and in [8] (setting [16]) were 1.45% and 14.6%, respectively. Moreover, in assay [9], the outcome was inactive.

Take `Cc1cnc(CNc2ncnc3ccc(-c4ccccc4CN(C)C)cc23)cn1`: the activity change, negative = inhibition is 16.4% (inactive) in [1], -29.4% (inactive) in assay [10] and 9.03% (inactive) in [8]. Also, the Potency entry in [2], in assay [6] and in [13] was “inactive” in each case. Moreover, the activity, negative = inhibition in [3] was 11.7% (inactive). Also, the Potency in assay [11] and in assay [4] was > 46 µM (inactive) in each case. For the same compound, the result in assay [12] and in assay [9] was inactive. The max response stood at 5.18% in assay [8] (setting [15]) and 15.6% in assay [8] (setting [16]).

For `Cc1cnc(CNc2cc(-c3ccoc3)ncn2)cn1`, the activity change, negative = inhibition was -2.94% (inactive) in [1], 1.34% (inactive) in assay [10] and 3.62% (inactive) in assay [8]. In addition, the Potency in [2] is 25.1 µM (active); in [11], > 46 µM (inactive); in [4], > 46 µM (inactive). For the same compound, the activity, negative = inhibition in [3] is -9.44% (inactive). Besides, the Potency result in assay [5] and in assay [6] was “inactive” in each case. For the same compound, the outcome in assay [12] and in assay [9] was inactive. The values for the max response in assay [8] (setting [15]) and in [8] (setting [16]) were 9.95% and 14.7%, respectively.

With `COc1ccc(NC(=O)N2CC3(CCN(C(=O)c4csnn4)CC3)C2)cc1`, the activity change, negative = inhibition in assay [1] is 20.6% (inactive); in assay [10], 16.7% (inactive); in assay [8] it was 6.22% (inactive). In addition, the Potency entry in assay [2], in [5] and in [6] was “inactive” each time. Besides, the activity, negative = inhibition in [3] is -2.12% (inactive). In addition, the Potency in assay [4] was > 46 µM (inactive). Besides, the max response in assay [8] (setting [15]) was found to be 7.84%; in assay [8] (setting [16]), 18.1%. Besides, in assay [9], the result was inactive.

`Cc1noc(C)c1-c1nc(N2CCOCC2)c2ccccc2n1`: the activity change, negative = inhibition in assay [1] is -9.5% (inactive); in [10], 16.1% (inactive); in assay [8], 2.85% (inactive). The Potency in assay [2] is 0.316 µM (active); in assay [11] it was > 46 µM (inactive); in assay [4], > 46 µM (inactive); in [14], 6.31 µM (active). In [3], the activity, negative = inhibition is 19.8% (inactive). The Potency entry in assay [5], in assay [6] and in [7] was “inactive” each time. For the same compound, the compound was called inactive in [12] and in assay [9]. Also, the max response in assay [8] (setting [15]) was found to be 6.88%; in [8] (setting [16]), 9.54%.

Regarding `FC(F)(F)c1ccccc1-c1nccc(NCc2ccccc2)n1`, the figures for the activity change, negative = inhibition in assay [1], in assay [10] and in assay [8] were -1.94% (inactive), -3.71% (inactive) and 6.15% (inactive), respectively. In addition, the Potency in [2] was 12.6 µM (active); in [11] it was > 46 µM (inactive); in [4], > 46 µM (inactive); in [13], 6.31 µM (active). For the same compound, the activity, negative = inhibition in assay [3] is -13.7% (inactive). Besides, the Potency result in assay [5] and in [7] was “inactive” throughout. Also, the call in [12] and in assay [9] was inactive. Further, the figures for the max response in assay [8] (setting [15]) and in [8] (setting [16]) were 0.814% and 5.46%, respectively.

`CS(=O)(=O)Nc1cccc(-c2nccc(-n3ccnc3)n2)c1`: the activity change, negative = inhibition is -9.45% (inactive) in [1], -0.156% (inactive) in assay [10] and 2.72% (inactive) in [8]. For the same compound, the Potency is 0.2 µM (active) in assay [2], > 46 µM (inactive) in [11], > 46 µM (inactive) in [4] and 1.58 µM (active) in assay [14]. Besides, the activity, negative = inhibition in assay [3] was 0.985% (inactive). Also, the Potency result in assay [5], in [6], in assay [7] and in assay [13] was “inactive” throughout. The call in assay [12] and in assay [9] was inactive. In addition, the max response in assay [8] (setting [15]) worked out at 1.42%; in assay [8] (setting [16]) it was 5%.

These data come from PubChem BioAssay (NCATS).
